Source: PubChem BioAssay AID449762 (Southern Research Specialized Biocontainment Screening …, 2010)
Out of some 330,000 compounds screened, about 1,900 (0.58%) were called active. About 4% were inconclusive and are not listed. Cut-off read from the data, not from the text of the source: inconclusive = inhibition above about 70% without an active follow-up result; inactive = below that. Only a sample is shown. Results with a measured potency or affinity are listed apart.

Test: M. tuberculosis growth inhibition, HTS (AID 449762);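 note: bacterial growth assessed after seven days of incubation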
Details: M. tuberculosis H37Rv growth inhibition, 7H9 media; at 25 µM; active compounds read high

Row | Compound | inhibition
1 | COc1ccc(NC(=O)C2CCN(S(C)(=O)=O)CC2)cc1 | -4.9% (inactive)
2 | O=C(CC1SC(=NCC2CCCO2)NC1=O)Nc1cccc2ccccc12 (stereo not drawn) | 6.34% (inactive)
3 | CC(Oc1ccc(Br)cc1)C(=O)NCC(C)(C)N1CCOCC1 (stereo not drawn) | 4.22% (inactive)
4 | COc1cccc(CC(=O)N2CCN(c3ccccc3[N+](=O)[O-])CC2)c1 | 5.35% (inactive)
5 | CCc1nc(-c2ccc(-c3ccc(OC)cc3)nc2OC)no1 | 68.2% (inactive)
6 | COc1ccc(-c2ccc(-c3noc(C)n3)c(OC)n2)cc1 | 5.33% (inactive)
7 | COc1cc(OC)cc(OCC(O)Cn2ccnc2)c1 (stereo not drawn) | 7.96% (inactive)
8 | CCC(CC)C(=O)Nc1cc(C(=O)NCCc2ccccc2)ccc1Cl | 1.26% (inactive)
9 | Cc1ccc(NC(=O)CN2C(=O)NC(Cc3ccccc3)C2=O)c(Br)c1 (stereo not drawn) | -0.06% (inactive)
10 | Cc1ccc(SCCC(=O)OC(C(=O)NC(N)=O)C(C)C)cc1 (stereo not drawn) | -4.48% (inactive)
11 | CCCn1nc(C(=O)Nc2cc(C(=O)OC)ccc2C)c2ccccc2c1=O | 3.29% (inactive)
12 | CCCCn1nc(C(=O)NCc2ccccc2CN2CCCC2)c2ccccc2c1=O | -5.37% (inactive)
13 | CSCC[C@H](NC(=O)c1nn(C)c(=O)c2ccccc12)c1nc2ccccc2[nH]1 | -4.72% (inactive)
14 | CCCn1nc(C(=O)NNC(=O)c2ccc(OC(F)F)cc2)c2ccccc2c1=O | 3.96% (inactive)
15 | Cn1nc(C(=O)Nc2ccccc2N2CCCC2)c2ccccc2c1=O | 54.7% (inactive)
16 | CCn1nc(C(=O)N[C@@H](CCSC)c2nc3ccccc3[nH]2)c2ccccc2c1=O | 1.2% (inactive)
17 | C/C(=N\NC(=O)CNC(=O)C1COc2ccccc2O1)c1ccc(Cl)cc1 (stereo not drawn) | 1.09% (inactive)
18 | COc1ccc(/C=C/C(=O)OCC(=O)Nc2ccc(Cl)cn2)cc1 | 10.3% (inactive)
19 | CN1CC[n+]2cnc3ccccc3c21 | -2.8% (inactive)
20 | CC1(C)CC(NC(=O)C2CCN(S(=O)(=O)c3ccccc3C(F)(F)F)CC2)CC(C)(C)N1 | -16.1% (inactive)

Row | Compound | inhibition
21 | COc1ccccc1C(=O)COC(=O)Cn1nc(C)c([N+](=O)[O-])c1C | -2.3% (inactive)
22 | CCc1cc(=O)oc2c3c(cc(OCC(=O)NCCN4CCOCC4)c12)OC(C)(C)CC3 | -4.22% (inactive)
23 | c1ccc(-n2ccnc2)cc1 | 62.1% (inactive)
24 | c1ccc(-c2nc(-n3ccnc3)nc(-n3ccnc3)n2)cc1 | 22.2% (inactive)
25 | c1ccc(Cn2cc(-c3cccnc3)cn2)cc1 | 7.26% (inactive)
26 | CCCOP(=O)(O)c1c([N+](=O)[O-])cc(C(F)(F)F)cc1[N+](=O)[O-] (tested in a mixture with another compound) | -2.65% (inactive)
27 | Nc1cc(C(F)(F)F)cc([N+](=O)[O-])c1N | 18% (inactive)
28 | COC(=O)c1ccc(CNC(=O)C2CCC(=O)N(CCCc3ccccc3)C2)cc1 (stereo not drawn) | -9.71% (inactive)
29 | O=C(NC1CCCC1)c1ccccc1-c1ccccc1 | 64.1% (inactive)
30 | O=C(NC1CCCCCCC1)c1ccccc1O | 6.43% (inactive)
31 | CN(Cc1ccccc1)S(=O)(=O)c1cccc2nsnc12 | -5.13% (inactive)
32 | COC(=O)[C@@H](NC(=O)O[C@@H]1C(=O)c2cc(Br)ccc2O[C@H]1c1cccc(OC)c1)C(C)C | 8.75% (inactive)
33 | COc1ccc2c(c1)O[C@@H](c1cccc(C(F)(F)F)c1)[C@H](OC(=O)NCCc1ccc(OC)c(OC)c1)C2=O | 8.51% (inactive)
34 | Cc1cc(=O)oc2cc(NC(=S)NNC(=O)c3c(Cl)cnn3C)ccc12 | -1.94% (inactive)
35 | CCN(CC)C(=O)c1ccccc1NS(C)(=O)=O | -4.74% (inactive)
36 | C=CCNC(=O)CSc1nnc(-c2cccs2)o1 | 2.45% (inactive)
37 | CCNC(=O)CSc1nnc(-c2cccs2)o1 | 17% (inactive)
38 | Clc1ccc(OCCOCCN2CCCCC2)c(Br)c1 | -2.44% (inactive)
39 | CC(C)N1CCN(Cc2cccn2-c2cccnc2)CC1CCO (stereo not drawn) | -3.04% (inactive)
40 | CCOC(=O)C1(CCc2ccccc2)CCN(Cc2ccc(NC(C)=O)cc2)CC1 | -6.26% (inactive)

Row | Compound | inhibition
41 | COc1cc2ncnc(NCc3ccccc3F)c2cc1OC | 4.17% (inactive)
42 | CCc1ccc2[nH]c(=O)c(C(c3nnnn3CCOC)N3CCN(c4ccccc4)CC3)cc2c1 (stereo not drawn) | -6.34% (inactive)
43 | COc1ccc2cc(C(c3nnnn3CCc3ccccc3)N3CCC(O)CC3)c(=O)[nH]c2c1 (stereo not drawn) | -12.3% (inactive)
44 | COc1cccc(OC)c1C(=O)NC(=S)N1CCCCC1c1cccnc1 (stereo not drawn) | -6.76% (inactive)
45 | O=C(CCC(=O)c1cccs1)OCC(=O)c1ccc(F)cc1 | 1.25% (inactive)
46 | COCCn1c(C)cc(C(=O)COC(=O)c2c(C)nn(Cc3ccccc3)c2C)c1C | 20.6% (inactive)
47 | Cc1nn(Cc2ccccc2)c(C)c1C(=O)OCC(=O)c1cc(C)n(C2CC2)c1C | 63.9% (inactive)
48 | CSc1ccc(C(=O)C2CCCN(Cc3cccn3-c3cccnc3)C2)cc1 (stereo not drawn) | 9.15% (inactive)
49 | O=C(c1ccc2c(c1)OCO2)N1CCc2ccccc21 | -5.13% (inactive)
50 | Cc1nc(SCC(=O)c2cc3ccccc3oc2=O)c(C#N)c(-c2cccs2)c1C(=O)Nc1ccccc1 | 3.9% (inactive)
51 | Cc1nc(SCC(=O)c2cc3ccccc3oc2=O)c(C#N)c(-c2ccccc2)c1C(=O)Nc1ccccc1 | 17.1% (inactive)
52 | COc1ccccc1Nc1nc(-c2sc(NC(=O)CC(C)C)nc2C)cs1 | 1.91% (inactive)
53 | Cc1nc(NC(=O)c2ccccc2)sc1-c1csc(Nc2ccc(Cl)cc2Cl)n1 | 6.01% (inactive)
54 | Cc1ccc(C(C)C)c(OCC(=O)Nc2ccc(N3CCN(S(C)(=O)=O)CC3)cc2)c1 | -4.74% (inactive)
55 | CCCCCCSc1ccc([C@H]2N[C@@](CC(C)C)(C(=O)OC)[C@H]3C(=O)N(CC)C(=O)[C@@H]23)cc1 | -1.98% (inactive)
56 | COc1cc(NC(=S)NCCc2ccccc2)c(OC)cc1NC(=O)CC(C)C | -2.92% (inactive)
57 | CN1C(=S)SC(N(O)C(=O)Nc2cccc3ccccc23)C1(C)C (stereo not drawn) | 3.28% (inactive)
58 | CN1C(=S)SC(N(O)C(=O)Nc2ccccc2)C1(C)C (stereo not drawn) | -1.59% (inactive)
